For 32 compounds, red/green cell ratio (normalised) and normalised cell number results are on record in PubChem BioAssay.

Structures are written as SMILES. Active and inactive are the calls of the source.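 Rule for the calls: active = compounds killing one labelled cell type while sparing the other, by normalised counts and ratio limits, not self-fluorescent; inactive = the rest.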

The nature of the assay: differential killing of epithelial or mesenchymal cells, primary screen, imaging, PC-3E GFP, TEM4-18 mCherry, co-culture (AID 1345086).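 For all read-outs here: cells exposed to compound for 72 h before imaging.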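 For red/green cell ratio (normalised): normalised mesenchymal count divided by normalised epithelial count so high means epithelial killing.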 The settings on record: imaging cell counts, at 1 µM; for red/green cell ratio (normalised): actives lie on both sides, counts scaled to control wells, 1 = unselective.
[1] abbreviates: measured here: epithelial PC-3E GFP cell survival.
Where [2] appears, read: measured here: mesenchymal TEM4-18 mCherry cell survival.

For the compound `CCC(CCC(C)[C@H]1CCC2C3CC=C4C[C@@H](OC(C)=O)CC[C@]4(C)C3CC[C@@]21C)C(C)C` (stereo partly specified), the red/green cell ratio (normalised) is 0.94 (inactive). Also, the normalised cell number under setting [1] is 1.1. This compound also came in with a normalised cell number under setting [2] of 1.03.

For the compound `CC(=O)OC1CCC2(C)C3CC(=O)C4(C)C(CC5OC6(CCC(C)CO6)[C@@H](C)C54)C3CC[C@H]2C1` (stereo partly specified), the red/green cell ratio (normalised) is 0.89 (inactive). The same compound gave a normalised cell number under setting [1] of 1.05. In addition, under setting [2], the normalised cell number was determined as 0.93.

Turning to `Cc1oc(=O)c2c(O)cc(O)c(C)c2c1C`, the red/green cell ratio (normalised) is 1.03 (inactive). In addition, the normalised cell number under setting [1] is 1.11. The normalised cell number under setting [2] worked out at 1.14.

Regarding `COc1cc(/C=C/C(=O)/C=C(O)/C=C/c2ccc(O)c(OC)c2)ccc1O`, the red/green cell ratio (normalised) was 1.04 (inactive). Also, under setting [1], the normalised cell number worked out at 1.02. Under setting [2], this compound yielded a normalised cell number of 1.06.

As to `COc1cccc2c1C(=O)OCc1cc(C)cc(O)c1O2`, the red/green cell ratio (normalised) is 0.9 (inactive). For the same compound, the normalised cell number under setting [1] was determined as 1.17. Besides, the normalised cell number under setting [2] was 1.05.

Take `COC(=O)C1O[C@H](OC)[C@@H](OCc2ccccc2)[C@@H](OCc2ccccc2)C1O` (stereo partly specified): the red/green cell ratio (normalised) was 1 (inactive). Under setting [1], this compound displayed a normalised cell number of 1.14. Also, the normalised cell number under setting [2] came to 1.15.

Take `COC(=O)C1O[C@H](OCc2ccccc2)[C@@H](OC(=O)c2ccccc2)[C@@H](OC(=O)c2ccccc2)C1O` (stereo partly specified): the red/green cell ratio (normalised) was 1.02 (inactive). Moreover, the normalised cell number under setting [1] was 1.18. The compound further registered a normalised cell number under setting [2] of 1.2.

Regarding `CO[C@@]1(NC(=O)C2SC(=C(C(N)=O)C(=O)O)S2)C(=O)N2C(C(=O)O)=C(CSc3nnnn3C)CSC21` (stereo partly specified), the red/green cell ratio (normalised) was 0.96 (inactive). For the same compound, the normalised cell number under setting [1] came out at 1.21. The same compound gave a normalised cell number under setting [2] of 1.17.

For `CC1CCC2OC2C/C=C/C(=O)c2c(O)cc(O)cc2CC(=O)O1` (stereo unspecified), the red/green cell ratio (normalised) was 0.83 (inactive). Moreover, the normalised cell number under setting [1] amounted to 0.88. The same compound came in with a normalised cell number under setting [2] of 0.73.

Take `CCC1=CC2CN(C1)Cc1c([nH]c3ccccc13)[C@@](C(=O)OC)(c1cc3c(cc1OC)N(C)[C@H]1[C@@](O)(C(=O)OC)[C@H](OC(C)=O)[C@]4(CC)C=CCN5CC[C@]31[C@@H]54)C2` (stereo partly specified): the red/green cell ratio (normalised) was 1.47 (inactive). In addition, the normalised cell number under setting [1] stood at 0.13. Moreover, the normalised cell number under setting [2] turned out to be 0.2.

On to `COc1cc(C(=O)O)cc(OC)c1O`, for which the red/green cell ratio (normalised) is 1.08 (inactive). For the same compound, the normalised cell number under setting [1] was found to be 1. The compound further had a normalised cell number under setting [2] of 1.07.

For `CC(C)CC1OC23SCC(c4ccccc4)N2C(=O)C1C(C)(C)S3` (stereo unspecified), the red/green cell ratio (normalised) is 0.9 (inactive). For the same compound, the normalised cell number under setting [1] stood at 1.15. The normalised cell number under setting [2] amounted to 1.03.

`Cc1ccc(S[C@H]2OC(COCc3ccccc3)C(O)[C@@H]3OC(=O)N[C@H]23)cc1` (stereo partly specified): the red/green cell ratio (normalised) was 1.07 (inactive). Moreover, the normalised cell number under setting [1] is 0.9. For the same compound, under setting [2], the normalised cell number was determined as 0.96.

For the compound `CC(C)c1c(O)ccc2c1CCC1C(C)(C)CCC[C@]21C` (stereo partly specified), the red/green cell ratio (normalised) is 0.99 (inactive). For the same compound, under setting [1], the normalised cell number stood at 1.08. Besides, under setting [2], the normalised cell number stood at 1.07.

For `CC(C)CCCC(C)C1CCC2C3=CC[C@H]4C[C@@H](O)CC[C@]4(C)C3CC[C@@]21C` (stereo partly specified), the red/green cell ratio (normalised) is 0.98 (inactive). Also, the normalised cell number under setting [1] worked out at 1.1. The normalised cell number under setting [2] stood at 1.08.

Turning to `CCO[C@H]1OC(C(=O)OC)C(OC(=O)CCC(=O)O)[C@H](OC(=O)c2ccccc2)[C@@H]1OC(=O)c1ccccc1` (stereo partly specified), the red/green cell ratio (normalised) was 0.91 (inactive). The compound further returned a normalised cell number under setting [1] of 1.18. The same compound registered a normalised cell number under setting [2] of 1.07.

Turning to `CCC(C)[C@H]1O[C@]2(C=C[C@@H]1C)C[C@@H]1C[C@@H](C/C=C(\C)[C@@H](OC3C[C@H](OC)C(O[C@H]4C[C@H](OC)[C@@H](O)[C@H](C)O4)[C@H](C)O3)[C@@H](C)/C=C/C=C3\COC4[C@H](OC)C(C)=C[C@@H](C(=O)O1)[C@]34O)O2` (stereo partly specified), the red/green cell ratio (normalised) is 0.83 (inactive). Under setting [1], this compound displayed a normalised cell number of 1.13. The compound further had a normalised cell number under setting [2] of 0.93.

Take `O=Cc1ccccc1O[C@@H]1O[C@H](CO)[C@H](O)[C@@H](O)[C@H]1O`: the red/green cell ratio (normalised) is 0.97 (inactive). This compound had a normalised cell number under setting [1] of 0.92. Under setting [2], this compound came in with a normalised cell number of 0.9.

For `C[C@@H]1CC[C@H]2C(C)(C)C3CC12CC[C@@]3(C)O` (stereo partly specified), the red/green cell ratio (normalised) is 0.98 (inactive). This compound yielded a normalised cell number under setting [1] of 0.93. The compound further yielded a normalised cell number under setting [2] of 0.91.

Take `CC(C)(C)[Si](C)(C)OCC1O[C@H](Sc2ccccc2)[C@H]2NC(=O)O[C@H]2C1O` (stereo partly specified): the red/green cell ratio (normalised) is 1.07 (inactive). This compound also showed a normalised cell number under setting [1] of 0.97. Also, under setting [2], the normalised cell number was 1.05.

In the case of `C=C[C@](C)(O)CC[C@@H]1[C@@]2(C)CCCC(C)(C)[C@@H]2CC[C@]1(C)O`, the red/green cell ratio (normalised) is 1.05 (inactive). Also, under setting [1], the normalised cell number came to 1.16. The same compound showed a normalised cell number under setting [2] of 1.21.

On to `C=C1C/C=C(\C)CC[C@@H]2[C@@H]1CC2(C)C`, for which the red/green cell ratio (normalised) was 1.09 (inactive). Under setting [1], the normalised cell number was found to be 0.98. Besides, the normalised cell number under setting [2] is 1.07.

In the case of `C=C1C2=C(C(=O)N1OC)[C@H](O)[C@](C)(O)[C@H](CCCCC)O2`, the red/green cell ratio (normalised) is 1.13 (inactive). The compound further showed a normalised cell number under setting [1] of 1.01. In addition, the normalised cell number under setting [2] stood at 1.15.

On to `CC(C)[C@@H]1CC[C@@H](C)C[C@H]1OC(=O)c1ccccc1`, for which the red/green cell ratio (normalised) is 1.07 (inactive). For the same compound, under setting [1], the normalised cell number worked out at 0.9. The normalised cell number under setting [2] was determined as 0.97.

Turning to `NCC1O[C@@H](OC2C(N)C[C@@H](N)C(OC3OC(CO)[C@@H](O)C(N)[C@H]3O)[C@H]2O)C(O)CC1O` (stereo partly specified), the red/green cell ratio (normalised) is 1.05 (inactive). The compound also gave a normalised cell number under setting [1] of 1.04. Under setting [2], the normalised cell number was determined as 1.09.

For `CC(C)(c1ccc(O)cc1)c1ccc(O)cc1`, the red/green cell ratio (normalised) was 0.93 (inactive). This compound showed a normalised cell number under setting [1] of 1.17. The compound also showed a normalised cell number under setting [2] of 1.09.

With `CC(=O)O[C@H]1CCC2(C)C3=C(CCC2C1(C)C)[C@@]1(C)CC[C@@H](C(C)CCC=C(C)C)[C@]1(C)CC3` (stereo partly specified), the red/green cell ratio (normalised) is 1.21 (inactive). The compound also gave a normalised cell number under setting [1] of 0.67. The same compound yielded a normalised cell number under setting [2] of 0.81.

For the compound `[N-]=[N+]=N[C@H]1[C@H](Sc2ccccc2)OC(CO)C(O)[C@@H]1O` (stereo partly specified), the red/green cell ratio (normalised) was 0.98 (inactive). Also, the normalised cell number under setting [1] is 1.08. For the same compound, the normalised cell number under setting [2] turned out to be 1.06.

On to `C[C@H]1[C@H](OC(=O)CCC(=O)O)O[C@@H]2O[C@]3(C)CC[C@H]4[C@H](C)CC[C@@H]1[C@@]24OO3`, for which the red/green cell ratio (normalised) is 0.81 (inactive). Also, the normalised cell number under setting [1] was determined as 0.68. The same compound came in with a normalised cell number under setting [2] of 0.55.

In the case of `CO[C@H]1OC2COC(c3ccccc3)OC2[C@H](OCc2ccccc2)[C@@H]1OCc1ccccc1` (stereo partly specified), the red/green cell ratio (normalised) was 1 (inactive). Besides, under setting [1], the normalised cell number was found to be 1.15. The compound further gave a normalised cell number under setting [2] of 1.15.

Regarding `COc1ccc2cc(C(C)=O)ccc2c1`, the red/green cell ratio (normalised) is 1.13 (inactive). This compound gave a normalised cell number under setting [1] of 0.99. Also, under setting [2], the normalised cell number is 1.12.

With `CO/C(C)=C1/C(=O)C(CO)OC1O` (stereo unspecified), the red/green cell ratio (normalised) was 1.02 (inactive). Under setting [1], this compound showed a normalised cell number of 0.93. Moreover, the normalised cell number under setting [2] is 0.95.
